Laboratory results reported in PubChem BioAssay AID1159580 (chemical genetic matrix, 2015).
Values joined by “and” are separate entries in the source; they are usually repeats but may differ in a detail not shown here. Identical values can stand only once. Out of some 5,500 compounds screened, about 2,000 (36%) were called active. Inconclusive results (about 18%) are left out. Cut-off read from the data, not from the text of the source: active = normalized growth mostly below about 0.91 (no sharp cut-off); inconclusive = no clear call, values can overlap the other calls; inactive = mostly above about 0.92. This is one part of the list.

Assay: chemical genetic growth profiling, strain panel (AID 1159580);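 note: tested at 20 µM; growth read once vehicle control cultures reached saturation at 30 °C; 1 = growth at the plate median or of vehicle wells; lower values mean less growth of the strain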
Conditions: S. cerevisiae deletion strains, growth OD

Measured: normalized growth

CO[C@@]1(NC(=O)C(C(=O)O)c2ccc(O)cc2)C(=O)N2C(C(=O)O)=C(CSc3nnnn3C)CO[C@@H]21 (stereo partly specified)
inactive: locus YAL013W, strain DEP1, hits give low values 1.01 | locus YAL021C, strain ccr4, hits give low values 0.993 | locus YAL026C, strain drs2, hits give low values 1 | locus YAL030W, strain snc1, hits give low values 0.982 | locus YBL061C, strain skt5, hits give low values 0.979 | locus YBR021W, strain FUR4, hits give low values 0.998 | locus YBR023C, strain chs3, hits give low values 0.994 | locus YBR171W, strain sec66, hits give low values 0.984 | locus YBR229C, strain ROT2, hits give low values 1 | locus YBR231C, strain swc5, hits give low values 0.956 | locus YBR279W, strain paf1, hits give low values 0.995 | locus YCL011C, strain gbp2, hits give low values 0.955 | locus YCL016C, strain dcc1, hits give low values 0.955 | locus YCL029C, strain bik1, hits give low values 1.03 | locus YCL061C, strain MRC1, hits give low values 1 | locus YCL069W, strain vba3, hits give low values 0.991 | locus YCR088W, strain abp1, hits give low values 0.984 | locus YDL005C, strain med2, hits give low values 0.991 | locus YDL035C, strain GPR1, hits give low values 0.999 | locus YDL040C, strain nat1, hits give low values 0.989 | locus YDL074C, strain BRE1, hits give low values 1.03 | locus YDL101C, strain DUN1, hits give low values 1.01 | locus YDL134C, strain PPH21, hits give low values 1 | locus YDL185W, strain tfp1, hits give low values 1.03 | locus YDL192W, strain arf1, hits give low values 1.02 | locus YDR001C, strain nth1, hits give low values 0.977 | locus YDR069C, strain doa4, hits give low values 1.01 | locus YDR101C, strain arx1, hits give low values 1.01 | locus YDR137W, strain rgp1, hits give low values 0.98 | locus YDR150W, strain NUM1, hits give low values 1.02 | locus YDR159W, strain sac3, hits give low values 1.01 | locus YDR162C, strain NBP2, hits give low values 1 | locus YDR195W, strain ref2 1 | locus YDR297W, strain sur2, hits give low values 0.971 | locus YDR318W, strain mcm21, hits give low values 1.02 | locus YDR334W, strain swr1, hits give low values 0.942 | locus YDR335W, strain msn5, hits give low values 0.981 | locus YDR388W, hits give low values 1.02 | locus YDR392W, strain spt3, hits give low values 0.909 | locus YDR502C, strain sam2, hits give low values 1.01 | locus YEL003W, strain gim4, hits give low values 0.99 | locus YEL037C, strain rad23, hits give low values 0.988 | locus YEL061C, strain CIN8 (second series), hits give low values 0.982 | locus YEL061C, strain CIN8, hits give low values 1.01 | locus YER015W, strain faa2, hits give low values 0.982 | locus YER016W, strain bim1, hits give low values 1 | locus YER110C, hits give low values 1.02 | locus YER111C, strain swi4, hits give low values 0.983 | locus YER155C, strain BEM2 (second series), hits give low values 0.993 | locus YER155C, strain BEM2, hits give low values 1.01 | locus YER167W, strain BCK2, hits give low values 1 | locus YFR010W, strain ubp6, hits give low values 0.996 | locus YGL078C, strain dbp3, hits give low values 0.998 | locus YGL086W, strain mad1, hits give low values 1.01 | locus YGL167C, strain pmr1, hits give low values 0.987 | locus YGL173C, strain kem1, hits give low values 0.992 | locus YGL227W, strain vid30, hits give low values 0.99 | locus YGL240W, strain doc1, hits give low values 0.987 | locus YGL248W, strain PDE1, hits give low values 1.01 | locus YGL253W, strain hxk2, hits give low values 0.996 | locus YGR078C, strain PAC10, hits give low values 1.02 | locus YGR135W, strain pre9, hits give low values 1 | locus YGR229C, strain SMI1, hits give low values 1 | locus YGR252W, strain gcn5, hits give low values 0.93 | locus YHR013C, strain ard1, hits give low values 0.962 | locus YHR027C, strain rpn1, hits give low values 0.964 | locus YHR030C, strain SLT2, hits give low values 1.01 and 0.97 | locus YHR079C, strain IRE1 (second series), hits give low values 1.02 | locus YHR079C, strain IRE1, hits give low values 0.99 | locus YHR094C, strain hxt1, hits give low values 1.02 | locus YHR129C, strain ARP1, hits give low values 1 | locus YHR142W, strain chs7, hits give low values 0.974 | locus YHR200W, strain rpn10, hits give low values 1.02 | locus YIL066C, strain RNR3, hits give low values 1.02 | locus YIL073C, strain SPO22, hits give low values 1.04 | locus YIL125W, strain kgd1, hits give low values 1.01 | locus YIR030C, strain dcg1, hits give low values 1.02 | locus YJL092W, strain hpr5, hits give low values 0.983 | locus YJL095W, strain BCK1 (second series), hits give low values 0.982 | locus YJL095W, strain BCK1, hits give low values 1.01 | locus YJL115W, strain asf1, hits give low values 0.96 | locus YJL129C, strain trk1, hits give low values 0.999 | locus YJL134W, strain LCB3, hits give low values 1 | locus YJL154C, strain vps35, hits give low values 0.975 | locus YJL164C, strain tpk1, hits give low values 0.989 | locus YJL166W, strain qcr8, hits give low values 0.951 | locus YJL168C, strain set2, hits give low values 1.02 | locus YJL187C, strain SWE1 (second series), hits give low values 1.02 | locus YJL187C, strain SWE1, hits give low values 0.986 | locus YJR043C, strain POL32, hits give low values 1.01 | locus YJR066W, strain TOR1, hits give low values 0.918
